Hits are enriched below; roughly 21% of the tested compounds scored in any of these assays.
ELG1 DNA repair = qHTS screen for small molecules that inhibit ELG1-dependent DNA repair in human embryonic kidney (HEK293T) cells expressing luciferase-tagged ELG1 | HEK293T ELG1-luciferase reporter, luminescence, 16 h; DNA damage induced by 5-fluorouridine | Potency, µM (titrated, usually from 46.1 µM), for the others: top-dose activity change, negative = inhibition, most hits filed as inhibitors | hit rate 2.3% among 330,000 | AID 504467, 2011; also: potency is read from the fitted curve at half-maximal effect; nearly all actives have a fitted effect of over 55% in size
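In this reporter screen, reduction of luminescence relative to DMSO vehicle indicated activity. Compounds and 5-fluorouridine were added together to 2,000 cells per well, incubated for 16 hr at 37 °C, then developed with ONE-Glo.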
IL-1B inflam inh = qHTS for Inhibitors of Inflammasome Signaling: IL-1-beta AlphaLISA Primary Screen; THP-1 LPS/ATP IL-1B secretion, AlphaLISA, 16 h; stronger effect = lower value; activity change, % at 57.5 µM; hit rate 4.7% among 360,000; in the data active = activity change below about -50%; inconclusive = mostly about -30% to -49%
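THP-1 cells pretreated 1 hr with compounds (up to 57.5 uM final), then stimulated with LPS (250 ng/mL final) plus ATP (1.25 mM final); secreted IL-1B measured by AlphaLISA after 16 hr, decreased signal indicating inhibition.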
VP16 counter = VP16 counterscreen qHTS for inhibitors of ROR gamma transcriptional activity | Drosophila S2 Gal4-VP16 UAS-luciferase, luminescence, 20 h | Potency, µM (top dose mostly 53.6 µM), for the others: at the highest dose activity, negative = inhibition, actives largely listed as inhibitors | hit rate 3.5% among 310,000 | AID 2546, 2010;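 also: Gal4-VP16 expression switched on by copper sulfate through the metallothionein promoter; potency is read from the fitted curve at half-maximal effect; nearly all actives have a fitted effect of over 50% in size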
RORgamma inh = qHTS for inhibitors of ROR gamma transcriptional activity | Nuclear receptor ROR-gamma (Mus musculus), P51450 | Drosophila S2 Gal4-RORgamma UAS-luciferase reporter, 20 h | Potency, µM (top dose mostly 53.6 µM), for inactives: at the top dose activity change, negative = inhibition, hits mostly inhibitors | hit rate 5.4% among 310,000 | AID 2551, 2010; also: potency is read from the fitted curve at half-maximal effect; nearly all actives have a fitted effect of over 60% in size
Target sequence (P51450 whole entry, looked up, the tested form may be a part): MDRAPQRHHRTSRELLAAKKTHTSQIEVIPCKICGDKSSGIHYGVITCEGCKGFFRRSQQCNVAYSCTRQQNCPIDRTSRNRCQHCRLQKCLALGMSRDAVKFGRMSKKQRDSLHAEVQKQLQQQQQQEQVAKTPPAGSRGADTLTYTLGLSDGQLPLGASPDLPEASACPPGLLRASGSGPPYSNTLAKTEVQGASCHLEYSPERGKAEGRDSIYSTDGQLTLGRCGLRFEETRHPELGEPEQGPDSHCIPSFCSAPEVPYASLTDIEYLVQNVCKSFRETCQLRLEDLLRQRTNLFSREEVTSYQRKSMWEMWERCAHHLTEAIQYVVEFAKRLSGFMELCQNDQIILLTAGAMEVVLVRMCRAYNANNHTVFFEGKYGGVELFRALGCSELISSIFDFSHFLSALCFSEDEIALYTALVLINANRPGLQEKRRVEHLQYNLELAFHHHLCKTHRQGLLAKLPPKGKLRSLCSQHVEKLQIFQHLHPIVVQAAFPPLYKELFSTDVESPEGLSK
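ROR gamma transcriptional activity was tracked as Gal4-UAS luciferase output in stably transfected Drosophila Schneider cells, with compound added 1 hr before 700 uM copper sulfate induction and a 20 hr ambient-temperature incubation.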
DT40 TDP1 no CPT = qHTS for Inhibitors of human tyrosyl-DNA phosphodiesterase 1 (TDP1): qHTS in cells in absence of CPT; AID 686978, 2013; hit rate 15% among 420,000; DT40 Tdp1-/- hTDP1 cells, no CPT, ATP luminescence, 48 h; Potency, µM (doses to about 46.2 µM), for the others: top-dose activity change, negative = growth inhibition, most hits filed as inhibitors; also: potency is read from the fitted curve at half-maximal effect; nearly all actives have a fitted effect of over 55% in size
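Luminescent ATP content (CellTiter-Glo) served as the growth readout. Knockout chicken DT40 cells expressing human TDP1 were exposed to compounds without camptothecin for a minimum 48 hr at 37 °C.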
DT40 TDP1 CPT = qHTS for Inhibitors of human tyrosyl-DNA phosphodiesterase 1 (TDP1): qHTS in cells in presence of CPT | chicken DT40 Tdp1-/-;hTDP1 cells + 20 nM CPT, ATP luminescence, 48 h | Potency, µM (doses to about 46.2 µM), without a hit: top-dose activity change, negative = growth inhibition, most hits filed as inhibitors | hit rate 12% among 420,000; also: potency is read from the fitted curve at half-maximal effect; nearly all actives have a fitted effect of over 55% in size
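Chicken DT40 Tdp1-/- cells complemented with human TDP1, 400 cells/well, exposed to compounds plus 20 nM camptothecin for at least 48 h at 37 C; viability read as ATP content by CellTiter-Glo luminescence.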
Starred values were filed as active, the others as inactive; i = inactive; ? = inconclusive; · = not tested or not shown; [ ] = dose if it differs, or a comment. Unless noted, calls follow the shape of the dose curve; as a rule, active = well fitted curve in the direction sought with a large enough effect; inconclusive = small, poorly fitted or top-dose-only effect, or another doubt; inactive = no such curve, though single readings can be large; an effect the other way counts as inactive or inconclusive. % is scaled to controls: 0 for no effect and ±100 for the full control effect.

SMILES	ELG1 DNA repair	IL-1B inflam inh	VP16 counter	RORgamma inh	DT40 TDP1 no CPT	DT40 TDP1 CPT
CC(C)(C)Nc1oc(-c2ccccc2)nc1-c1ccccc1	·	·	2.3%	-20.6%	·	·
CCOc1cc(/C=N/N2CCN(Cc3ccccc3)CC2)ccc1O	-0.6%	20.6	8.2%	-9.3%	-3.1%	15.8%
Cc1cccc(-c2nc3c(c(SCC(=O)N4CCOCC4)n2)Cc2c(CO)cnc(C)c2O3)c1	?	?	?	2.4%	3.66µM*	?
O=C(CCl)Nc1cc(S(=O)(=O)N2CCCCCC2)ccc1Cl	?	-101.4*	?	-12.3%[10 µM]	2.59µM*	3.66µM*
COc1cc(C(O)c2nc(-c3cccs3)cs2)ccc1F (stereo not drawn)	·	2.7	·	·	?	?
COc1cc(NC(=O)CSc2cc(=O)n(C)c3ccccc23)cc(OC)c1OC	·	·	·	·	?	10.3µM*
COc1cc(S(=O)(=O)n2ccnc2C(C)C)ccc1Br	·	·	·	·	-1.9%	9.6%
C=CN1CCCC1=O	·	·	-3.3%	36.2%	·	·
Cn1cc(-c2nnc(-c3ccccc3)o2)c2ccccc21	?	0.0	?	1.41µM*	?	-18.7%
C[C@H](CO)N1C[C@H](C)[C@@H](CN(C)C(=O)NC2CCCCC2)Oc2c(NC(=O)c3ccncc3)cccc2C1=O	?	6.4	·	·	-4.6%	5.3%
C=CCN(CC=C)CC(=O)Nn1c(C)ccc1C	·	-9.8	·	·	?	-23.3%
COc1ccc(CC(N)c2csc(NC(=O)C(c3ccccc3)c3ccccc3)n2)cc1 (stereo not drawn)	·	-51.9*	·	·	6.51µM*	18.4µM*
Cc1ccc(NC(=O)Cn2c(=O)n(Cc3ccccc3)c(=O)c3sc4ccccc4c32)cc1	·	·	·	·	5.8µM*	5.8µM*
COc1cc(NS(=O)(=O)c2ccc(Cl)cc2)c(C(=O)O)cc1OC	2.1%	10.9	-0.7%	-3.8%	-6.1%	2.6%
Cc1c(C(=O)N(Cc2ccc(N(C)C)cc2)CC2CCCO2)oc2ccccc12 (stereo not drawn)	?	?	-4.5%	5.8%	23.1µM*	23.1µM*
COc1ccc(-c2cc(C(F)(F)F)nc(S(C)(=O)=O)n2)cc1	-26.0%	-101.5*	8.91µM*	12.6µM*	3.26µM*	2.59µM*
COc1ccc(N(CC(=O)N2CCN(c3ccccc3)CC2)S(=O)(=O)c2c(C)noc2C)cc1	-12.0%	-14.0	-6.3%	-0.5%	?	?
Cc1ccccc1Cn1c2ccccc2c2cnn(CC(=O)NC3CCC(C)CC3)c(=O)c21 (stereo not drawn)	·	·	·	·	18.4µM*	18.4µM*
CCOC(=O)c1c(C)oc2ncnc(Nc3cc(C)cc(C)c3)c12	·	·	·	·	-7.7%	-14.6%
CCn1cc([N+](=O)[O-])c(C(=O)N2N=C(c3cccc4ccccc34)CC2c2ccccc2O)n1 (stereo not drawn)	?	?	?	-0.2%	12.6µM*	?
CC(C)(C)NC(=O)CSc1nc2ccc(NC(=O)CSc3nnc(N)s3)cc2s1	16.4µM*	-8.3	?	25.8%	9.2µM*	20.6µM*
CC(O)(c1cccc(F)c1)c1nc(/C=C/c2ccccc2)cs1 (stereo not drawn)	·	-3.7	·	·	?	18.4µM*
Cc1oc(-c2ccccc2F)nc1CS(=O)CC(=O)NC(C)C (stereo not drawn)	·	·	·	·	3.9%	5.7%
CC1(C)CCc2cc(O)ccc2O1	·	·	·	·	-3.9%	-0.1%
COc1ccccc1C(=O)N1CCN(c2nc3cc(C)cc(C)c3cc2C#N)CC1	·	-9.1	·	·	20.6µM*	23.1µM*
SMILES	ELG1 DNA repair	IL-1B inflam inh	VP16 counter	RORgamma inh	DT40 TDP1 no CPT	DT40 TDP1 CPT
Cc1cc2c(=O)n(C)c(SCC(=O)Nc3ccc(F)cc3)nc2s1	·	3.7	·	·	-11.7%	-22.6%
CCOc1cccc(-c2cc(C(=O)N3N=C(C)CC3(O)C(F)F)c3ccccc3n2)c1 (stereo not drawn)	?	-64.1*	9.0%	42.8%	?	15.9%
O=C(CN1C(=O)C2(SCC(=O)N2c2cccc(F)c2)c2ccccc21)NCCc1ccccc1 (stereo not drawn)	·	·	·	·	23.1µM*	-28.6%
Cc1occc1C(=O)N(C)CC1CCCN(CCc2ccc(Cl)cc2)C1 (stereo not drawn)	·	-21.7	·	·	20.6µM*	?
OCCN1CCN(C(c2cccs2)c2ccc3cccnc3c2O)CC1 (stereo not drawn)	-6.5%	·	11.2µM*	11.2µM*	·	·
OC(c1ccc(-c2ccccc2)cc1)c1ncc(-c2ccccc2Cl)[nH]1 (stereo not drawn)	·	-17.4	·	·	?	?
CCOc1[nH]c(/N=C/c2ccccc2)c(C#N)c1C#N	·	·	·	·	-24.7%	6.31µM*
Cc1noc(C)c1COc1cccc(C(=O)Nc2ccccc2)c1	3.4%	-15.3	·	·	-1.8%	17.8%
CCOc1ccc(NC(=S)c2ccc3ccccc3n2)cc1	?	15.5	?	6.31µM*	?	?
CCOC(=O)C(=O)N(C)c1c(CC)nc2c(OCc3cccc(Cl)c3)cccn12	·	18.1	·	·	?	16.4µM*
COc1ccc(CC(N)c2csc(NC(=O)c3ccc(OC)cc3)n2)cc1 (stereo not drawn)	·	?	·	·	20.6µM*	16.4µM*
O=C(CC1C(=O)NCCN1Cc1ccccc1C(F)(F)F)NC1CCCCC1 (stereo not drawn)	19.7%	-23.5	-10.5%	-0.4%	-3.5%	-12.9%
COc1cc(=O)n2c(c1C(=O)N(C)Cc1nonc1C)CCN(CC1CC=CCC1)CC2 (stereo not drawn)	·	·	·	·	-14.6%	-19.6%
Cc1ccc2nc(NC(=O)C3CCCN(S(=O)(=O)c4cccc5nonc45)C3)sc2c1 (stereo not drawn)	7.3µM*	·	-3.1%	?	·	·
CCOc1cccc2cc(S(=O)(=O)c3ccccc3F)c(=O)oc12	·	·	·	·	1.3%	10.7%

High-throughput results deposited in PubChem BioAssay by National Center for Advancing Translational Sciences (NCATS).
